Sampled rows, rich in hits. Any-hit rate of the full collection: about 6.7%.
C diff HTS: C. difficile growth inhibitors, primary screen, HTS; Clostridium difficile clinical isolate growth, OD600, 24 h; stronger effect = lower value; growth activity, negative = inhibition, % at 16 µg/mL (by protocol); 86,000 tested, 0.25% active;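 active means mean growth activity at or below -80% and every replicate also at or below -80%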;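 further: 0% = DMSO wells and -100% = levofloxacin 16 µg/mL wells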
Pf Dd2 growth: P. falciparum Dd2 growth inhibitors, primary screen, SYBR Green fluorescence, single dose replicates. 72 h; stronger effect = lower value. activity change, % at 10 µM. 94,000 tested, 2.3% active. AID 1159554, 2015; in the data active means activity change below about -80%
Tcruzi prolif: T. cruzi intracellular proliferation inhibitors, primary screen, cell-based, beta-gal Tulahuen parasites, NIH3T3 host, luminescence; T. cruzi beta-gal in NIH3T3, GalScreen luminescence, 90 h; inhibition, % at 8.34 µM; 77,000 tested, 5.9% active; AID 624255, 2012;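 active means mean inhibition above about 93%, with at least 55% of replicates each passing it, limit read from the data, passing the limit was not always enough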
The depositor's hits bear a star.

Screening C[C@H](CO)N1C[C@H](C)[C@@H](CN(C)Cc2ccncc2)Oc2ccc(NC(=O)Nc3ccc(F)cc3)cc2CC1=O returned C diff HTS 5, Pf Dd2 growth -26 and Tcruzi prolif 48.
Screening N#Cc1cccc(-c2ccc(C3[C@@H]4CN(S(=O)(=O)Cc5ccccc5)C[C@H]3N4)cc2)c1 (stereo partly drawn) returned C diff HTS 30 and Pf Dd2 growth -27.
Screening Cc1noc(C)c1S(=O)(=O)Nc1ccc2c(c1)C(=O)N([C@H](C)CO)C[C@H](C)[C@H](CN(C)Cc1ccc(Oc3ccccc3)cc1)O2 returned Pf Dd2 growth -2 and Tcruzi prolif 50.
COc1cccc(-c2ccc3c(c2)O[C@@H](CN(C)C(=O)c2ccccc2F)[C@H](C)CN([C@H](C)CO)S3(=O)=O)c1 was read as C diff HTS 1 and Pf Dd2 growth -79.
Screening COc1ccc(NC(=O)Nc2ccc3c(c2)C(=O)N([C@H](C)CO)C[C@@H](C)[C@H](CN(C)S(=O)(=O)c2c(C)noc2C)OCCCC[C@@H](C)O3)cc1 returned C diff HTS 18, Pf Dd2 growth -81* and Tcruzi prolif 80.
`C[C@@H]1CCCCO[C@H](CN(C)C(=O)Cc2ccccc2)[C@@H](C)CN([C@@H](C)CO)C(=O)c2cc(NS(=O)(=O)c3cn(C)cn3)ccc2O1` gave C diff HTS 1, Pf Dd2 growth -6 and Tcruzi prolif -18.
Screening Cc1ccc(S(=O)(=O)Nc2ccc3c(c2)C(=O)N([C@@H](C)CO)C[C@@H](C)[C@H](CN(C)C(=O)Nc2ccc4c(c2)OCO4)O3)cc1 returned Pf Dd2 growth 17 and Tcruzi prolif 2.
Screening C[C@@H]1CCCCO[C@H](CN(C)C(=O)c2ccncc2)[C@H](C)CN([C@H](C)CO)C(=O)c2cc(NS(C)(=O)=O)ccc2O1 returned C diff HTS 8, Pf Dd2 growth 31 and Tcruzi prolif 21.
`C[C@@H]1CN([C@@H](C)CO)C(=O)c2cccc(NC(=O)C3CC3)c2O[C@@H]1CN(C)C(=O)Nc1ccc2c(c1)OCO2` gave C diff HTS -2, Pf Dd2 growth -83* and Tcruzi prolif 19.
`Cc1ccc(S(=O)(=O)N(C)C[C@@H]2Oc3ccc(NC(=O)Cc4cn(C)c5ccccc45)cc3CC(=O)N([C@@H](C)CO)C[C@H]2C)cc1` gave C diff HTS -15, Pf Dd2 growth -83* and Tcruzi prolif 48.
For N#Cc1cccc(-c2ccc([C@H]3[C@H]4CN(C(=O)Nc5ccccc5)CCCCN4[C@H]3CO)cc2)c1 the results were C diff HTS 9, Pf Dd2 growth 13 and Tcruzi prolif 57.
`C[C@@H]1CN([C@H](C)CO)C(=O)c2cc(NC(=O)Nc3ccc4c(c3)OCO4)ccc2O[C@@H](C)CCCCO[C@@H]1CN(C)Cc1ccc(Cl)c(Cl)c1` gave C diff HTS 6, Pf Dd2 growth -88* and Tcruzi prolif 71.
Cc1noc(C)c1NC(=O)Nc1ccc2c(c1)CC(=O)N([C@@H](C)CO)C[C@H](C)[C@@H](CN(C)S(=O)(=O)c1cn(C)cn1)O2 was read as C diff HTS 7, Pf Dd2 growth 5 and Tcruzi prolif -3.
`O=S(=O)(c1ccccc1F)N1CC[C@@H]2[C@@H](CO)Nc3ccc(-c4ccccc4F)cc3[C@@H]21` gave C diff HTS -1, Pf Dd2 growth -12 and Tcruzi prolif 53.
C[C@@H]1CCCCO[C@H](CN(C)C(=O)CCC(F)(F)F)[C@H](C)CN([C@H](C)CO)C(=O)c2cc(NS(=O)(=O)c3cn(C)cn3)ccc2O1 was read as C diff HTS -3, Pf Dd2 growth 0 and Tcruzi prolif 19.
Screening C[C@@H]1CN([C@@H](C)CO)C(=O)c2cccc(NS(=O)(=O)c3ccc(Cl)cc3)c2O[C@@H]1CN(C)Cc1ccc(C(=O)Nc2ccccc2N)cc1 returned C diff HTS 10, Pf Dd2 growth -92* and Tcruzi prolif 99.
`C[C@@H]1CN([C@@H](C)CO)C(=O)c2ccccc2-c2ccccc2CO[C@@H]1CN(C)Cc1cccc(C(F)(F)F)c1` gave C diff HTS 18 and Pf Dd2 growth -82*.
Screening O=C(c1ccccn1)N1CC(=O)N2[C@H](C1)[C@@H](c1ccc(C#CCc3ccccc3)cc1)[C@@H]2CO returned C diff HTS -4 and Pf Dd2 growth -82*.
For OC(CSc1nc(-c2ccccc2)c(-c2ccccc2)o1)CC(O)c1ccccc1 (stereo not drawn) the results were C diff HTS -4.
`CC(C)CC#Cc1ccc2c(c1)O[C@H](CN(C)CC1CCOCC1)[C@H](C)CN([C@@H](C)CO)S2(=O)=O` gave C diff HTS 5, Pf Dd2 growth -43 and Tcruzi prolif 107.
For C[C@H](CO)N1C[C@H](C)[C@@H](CN(C)C(=O)NC2CCCCC2)Oc2ccc(NC(=O)Cc3cn(C)c4ccccc34)cc2C1=O the results were C diff HTS -2, Pf Dd2 growth -7 and Tcruzi prolif -38.
Screening COCC(=O)Nc1ccc2c(c1)C(=O)N(C)C[C@H](OC)[C@H](C)CN(C(=O)c1ccccc1F)[C@H](C)CO2 returned Pf Dd2 growth -38 and Tcruzi prolif 0.
For CCC(=O)N1[C@H](CN(C)C(C)=O)[C@@H](c2ccc(C3=CCCC3)cc2)[C@@H]1CO the results were C diff HTS 0, Pf Dd2 growth 2 and Tcruzi prolif -36.
Screening C[C@H]1CN([C@@H](C)CO)S(=O)(=O)c2ccc(-c3ccncc3)cc2O[C@H]1CN(C)Cc1ccccc1 returned C diff HTS 2, Pf Dd2 growth -35 and Tcruzi prolif 82.
Screening CCS(=O)(=O)N[C@H]1C=C[C@H](CC(=O)NC2Cc3ccccc3C2)O[C@H]1CO returned Pf Dd2 growth 1 and Tcruzi prolif 0.
CC(C)NC(=O)NCC[C@@H]1CC[C@@H](NC(=O)CCN2CCCCC2)[C@@H](CO)O1 was read as C diff HTS 0, Pf Dd2 growth 13 and Tcruzi prolif 29.
Screening O=C(NC[C@@H]1CC[C@H]2[C@H](CN2Cc2cc(-c3ccccc3)on2)O1)c1ccc2c(c1)OCO2 returned C diff HTS -16 and Pf Dd2 growth -90*.
`CCCN(C)C[C@H]1OCCCC[C@H](C)Oc2ccc(NC(=O)c3ccccc3)cc2C(=O)N([C@@H](C)CO)C[C@H]1C` gave C diff HTS -1, Pf Dd2 growth -8 and Tcruzi prolif 48.
`COc1ccc(C#Cc2cnc3c(c2)C(=O)N([C@H](C)CO)C[C@H](C)[C@H](CN(C)S(=O)(=O)c2ccc(C)cc2)O3)cc1OC` gave C diff HTS -5, Pf Dd2 growth -85* and Tcruzi prolif 92.
Screening COc1ccccc1CN1C[C@@H](C)[C@H](OC)CN(C)C(=O)c2ccc(NC(C)=O)cc2OC[C@@H]1C returned Pf Dd2 growth -1 and Tcruzi prolif 61.
For COC(=O)C[C@H]1CC[C@@H]2[C@@H](COc3ccc(NS(=O)(=O)c4ccc(C)cc4)cc3C(=O)N2C)O1 the results were C diff HTS 12, Pf Dd2 growth -27 and Tcruzi prolif 21.

Assay outcomes: PubChem, Broad Institute
